Hits are enriched below; roughly 3.9% of the tested compounds scored in any of these assays.
BoNT A protease: BoNT A light chain protease inhibition; 360,000 tested, 0.17% active; multiplex microsphere protease substrate cleavage, flow cytometry; AID 588499; inhibition, % at 10 µM; further: plate controls were buffer without enzyme for full effect and enzyme alone for no effect
Autofluor counter: flagged as autofluorescent in microsphere protease counterscreen; compound autofluorescence counterscreen, microsphere flow cytometry; stronger effect = higher value; fluorescence intensity (test concentration not listed); 360,000 tested, 3.1% active; in the data active means fluorescence intensity above about 16000; inconclusive means no clear call, values can overlap the other calls
CCHF vOTU inh: blocks the CCHF virus ovarian tumor domain protease; AID 651958; inhibition, % at 11.5 µM; 370,000 tested, 0.55% active; CCHFV vOTU protease, Pep-AMC fluorescence; in the data active means inhibition above about 30%; further: 0% = vehicle wells with enzyme and 100% = no enzyme wells
SARS 3CLpro inh: SARS-CoV 3CLpro protease inhibition; P0C6X7; recombinant SARS-CoV 3CLpro, quenched FRET peptide cleavage; inhibition, % at 6 µM; 290,000 tested, 0.14% active; in the data active means inhibition above about 12%
BoNT F protease: blocks Botulinum neurotoxin F light chain protease. Multiplex microsphere protease cleavage assay, flow cytometry. inhibition, % at 10 µM. 360,000 tested, 0.22% active; in the data active means inhibition above about 35%, passing the limit was not always enough; inconclusive means no clear call, values can overlap the other calls; further: plate controls were buffer without enzyme for full effect and enzyme alone for no effect
Anthrax LF inh2: inhibitors of Bacillus anthracis lethal factor protease; multiplex microsphere protease cleavage assay, LF; 360,000 tested, 0.12% active; inhibition, % at 10 µM; AID 588501; P15917; further: plate controls were buffer without enzyme for full effect and enzyme alone for no effect
Numbers without * were called inactive. Unless noted, no stated cut-off is given here; in the data, active means inhibition above about 30%; inconclusive means no clear call, values can overlap the other calls; inactive means below that.

Screening CCOC(=O)C(CNc1ccc(OCc2ccccc2)cc1)NC(=O)c1ccccc1 (stereo unspecified) returned CCHF vOTU inh 6.
`COc1ccc(Cn2cc(CN3[C@H](Cc4ccccc4)COc4cc(Br)ccc4S3(=O)=O)nn2)cc1` gave CCHF vOTU inh 3.
Screening COc1ccc(NC(=O)COC(=O)c2cc(OC)c(OC)cc2NC(=O)c2ccco2)cc1OC returned BoNT A protease 0, Autofluor counter 21054*, CCHF vOTU inh -1, SARS 3CLpro inh 4, BoNT F protease -2 and Anthrax LF inh2 -3.
`O=C(Nc1ccc(Cl)cc1)N1CCN(c2ccc3nnc(-c4ccc(F)cc4)n3n2)CC1` gave BoNT A protease -3, Autofluor counter 17296*, CCHF vOTU inh -1, SARS 3CLpro inh -2, BoNT F protease -8 and Anthrax LF inh2 -5.
`O=C(Cc1cccs1)Nc1nc(-c2ccc(F)cc2F)cs1` gave BoNT A protease -6, Autofluor counter 17771*, CCHF vOTU inh 11, SARS 3CLpro inh 8, BoNT F protease -9 and Anthrax LF inh2 -1.
COc1ccc(OC)c(-c2cc(C(=O)Nc3c(C)nn(Cc4ccccc4)c3C)no2)c1 was read as BoNT A protease -1, Autofluor counter 11097, CCHF vOTU inh 7, SARS 3CLpro inh 2, BoNT F protease -4 and Anthrax LF inh2 -2.
For Cc1ccc(-c2nnn(CC(=O)N(Cc3ccccc3)C(C(=O)NC(C)(C)C)c3ccncc3)n2)o1 (stereo unspecified) the results were BoNT A protease -1, Autofluor counter 20840*, SARS 3CLpro inh 0, BoNT F protease 4 and Anthrax LF inh2 -2.
`CCN1C(=O)/C(=C/c2ccc(C)s2)SC1=Nc1ccc(OC)cc1` gave BoNT A protease 0, Autofluor counter 2992, CCHF vOTU inh -4, SARS 3CLpro inh -6, BoNT F protease 0 and Anthrax LF inh2 -3.
`COC(=O)c1c[nH]n2c(=O)cc(C)nc12` gave BoNT A protease -1, Autofluor counter 23157*, CCHF vOTU inh -14, SARS 3CLpro inh 1, BoNT F protease -4 and Anthrax LF inh2 -3.
Screening O=C(Nc1cccc(-c2nc3ncccc3o2)c1)c1cc2ccccc2o1 returned BoNT A protease -1, Autofluor counter 4703, CCHF vOTU inh -4, SARS 3CLpro inh -2, BoNT F protease -16 and Anthrax LF inh2 0.
For COc1cccc(S(=O)(=O)NCc2ccc(C(=O)NCc3ccco3)cc2)c1 the results were BoNT A protease -6, Autofluor counter 25859*, CCHF vOTU inh -13, SARS 3CLpro inh -5, BoNT F protease -6 and Anthrax LF inh2 1.
Screening COC(=O)[C@H](CC(C)C)NC(=O)Nc1ccc2c(c1)OCCO2 returned BoNT A protease -1, Autofluor counter 22561*, CCHF vOTU inh -3, SARS 3CLpro inh 4, BoNT F protease -1 and Anthrax LF inh2 1.
For Cn1cccc1C(=O)OCC(=O)c1cc2ccccc2o1 the results were BoNT A protease inconclusive, Autofluor counter 20874*, CCHF vOTU inh 2, SARS 3CLpro inh 0, BoNT F protease -3 and Anthrax LF inh2 -5.
For Cc1ccccc1-c1cc(C(=O)Nc2sc(C(=O)OC(C)C)c(C)c2C#N)c2ccccc2n1 the results were BoNT A protease 2, Autofluor counter 16235*, CCHF vOTU inh 5, SARS 3CLpro inh -3, BoNT F protease 1 and Anthrax LF inh2 -4.
COc1ccccc1N1CCN(C(=O)CSc2nc(N)cc(=O)[nH]2)CC1 was read as BoNT A protease -1, Autofluor counter 9972, CCHF vOTU inh -4, SARS 3CLpro inh -4, BoNT F protease -6 and Anthrax LF inh2 1.
CCC(C)CNC(=O)c1oc(=O)c2ccccc2c1-c1ccc(C)cc1 (stereo unspecified) was read as CCHF vOTU inh 9.
For CN(Cc1ccccc1F)C(=O)C1CCC(CNS(=O)(=O)c2cccc3cccnc23)CC1 (stereo unspecified) the results were CCHF vOTU inh 7.
COc1ccc(NC(=S)NNC(=O)OC(C)(C)C)cc1OC was read as BoNT A protease inconclusive, Autofluor counter 24133*, CCHF vOTU inh 11, SARS 3CLpro inh 3, BoNT F protease -4 and Anthrax LF inh2 -3.
For CCOC(=O)[C@]12CCCCC/C=C\1N(CCc1ccc(Cl)cc1)C(=O)[C@H]2CC(=O)NCCCOC the results were CCHF vOTU inh 4.
`O=S(=O)(c1cccc(S(=O)(=O)N2CCC(Cc3ccccc3)CC2)c1)N1CCOCC1` gave BoNT A protease 1, Autofluor counter 4080, CCHF vOTU inh 15, SARS 3CLpro inh -5, BoNT F protease 6 and Anthrax LF inh2 3.
For O=C(NNC(=O)c1ccncc1)c1ccncc1 the results were BoNT A protease -1, Autofluor counter 22444*, CCHF vOTU inh -2, SARS 3CLpro inh -2, BoNT F protease 0 and Anthrax LF inh2 -9.
Screening COc1cc(C(=O)NC2CCCCN(C)C2=O)cc(OC)c1OC (stereo unspecified) returned CCHF vOTU inh -11.
Screening O=C(Nc1ccc(Cl)cc1)c1csc(-c2ccccc2)n1 returned BoNT A protease -1, Autofluor counter 16593*, CCHF vOTU inh -3, SARS 3CLpro inh 2, BoNT F protease -3 and Anthrax LF inh2 -4.
For CN1CCN(c2ccccc2NC(=O)Cc2ccc(Cl)cc2)CC1 the results were BoNT A protease 5, Autofluor counter 21557*, SARS 3CLpro inh -2, BoNT F protease 2 and Anthrax LF inh2 1.
Screening Cc1cc(Cl)ccc1NC(=O)COC(=O)c1cc([N+](=O)[O-])ccc1N1CCOCC1 returned BoNT A protease -187, Autofluor counter 49183*, CCHF vOTU inh 5, BoNT F protease -287 and Anthrax LF inh2 -44.
Screening Cc1ccc(C(=O)C2CCN(CC(=O)N3CC(C)CC(C)C3)CC2)cc1 (stereo unspecified) returned CCHF vOTU inh -3.
Screening CCOC(=O)N1CCC(n2c(SCC(=O)NCCC3=CCCCC3)nc3ccccc3c2=O)CC1 returned BoNT A protease 7, Autofluor counter 19812*, CCHF vOTU inh 11, SARS 3CLpro inh 2, BoNT F protease 9 and Anthrax LF inh2 -1.
For CN(C)CCCn1c(=O)n(CCc2ccccc2)c(=O)c2c3c(sc21)CCCCC3 the results were BoNT A protease 0, Autofluor counter 3872, CCHF vOTU inh -14, SARS 3CLpro inh -4, BoNT F protease 10 and Anthrax LF inh2 0.
CCOC(=O)N1CCN(C(=O)c2cccn3c(=O)c4sccc4nc23)CC1 was read as BoNT A protease inconclusive, Autofluor counter 22718*, CCHF vOTU inh -106, SARS 3CLpro inh 1, BoNT F protease -3 and Anthrax LF inh2 -8.
Screening Cc1ccsc1CNn1cnnc1SCc1ccc(Cl)cc1 returned BoNT A protease -4, Autofluor counter 23748*, CCHF vOTU inh 9, SARS 3CLpro inh 3, BoNT F protease -7 and Anthrax LF inh2 0.
Screening CC(=O)Nc1ccc(S(=O)(=O)Nc2nc3ccccc3nc2Nc2ccc(N)cc2)cc1 returned BoNT A protease 0, Autofluor counter inconclusive, CCHF vOTU inh 25, SARS 3CLpro inh -2, BoNT F protease 1 and Anthrax LF inh2 0.

Screening results as filed in PubChem.
